# Bioassay records (PubChem)
# IMPase Li cell = IMPase inhibition in cells with lithium potentiation; CHO-M1 cells, IP1 TR-FRET (IP-One), carbachol + lithium; Potency, µM (titrated, usually from 59.4 µM), hits mostly inhibitors; 210,000 compounds, 0.35% hits; AID 1457;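 note: IP1 builds up when IMPase is blocked and the TR-FRET signal falls; nearly all actives have a fitted effect of over 50% in size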
#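 Concentration–response in CHO-M1 cells, lithium-potentiated; 30 min at 37C. IP1 detected by competitive TR-FRET after 10 min lysis at RT. Hill-fitted AC50.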
# IMPase inh = membrane-permeable compound that blocks inositol monophosphatase | inhibition (IP1 accumulation), % at 46.1 µM | CHO-M1 cells, IP1 accumulation, HTRF TR-FRET ratio | AID 901 | 120,000 tested, under 10 active | P97697; active = well fitted curve in the direction sought with a large enough effect in the signal ratio, not every such curve was filed as active; inconclusive = small, poorly fitted or top-dose-only effect, or a change in a side signal; inactive = no such curve, though single readings can be large or run the other way; the % refers to the signal ratio;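 note: cells stimulated with carbachol in lithium chloride buffer; higher means more IMPase inhibition seen as more IP1 and lower FRET ratio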
#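 Carbachol-driven Gq signalling in CHO-M1 cells (2000/well) generates IP1. Compounds that block IMPase raise IP1 and so reduce the FRET signal from Eu-anti-IP1 and d2-IP1 after a 10 min room-temperature lysis.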
# 12-hLO inh = inhibitors of human 12-lipoxygenase (ALOX12); P18054; purified 12-hLO, xylenol orange hydroperoxide absorbance; Potency, µM (top dose mostly 57.1 µM), actives largely listed as inhibitors; 150,000 compounds, 0.12% hits; note: nearly all actives have a fitted effect of over 55% in size
#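 150 nM 12hLO, 25 mM Hepes pH 7.0 + 0.01% Triton X-100; cpd preinc 15 min RT; 40 uM arachidonic acid, 30 min RT; Fe-XO 30 min; A573/A405 ratio as read-out.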
# ALOX15B inhib = inhibitors of human 15-lipoxygenase 2 (ALOX15B); O15296; purified 15hLO-2, xylenol orange hydroperoxide absorbance; Potency, µM (doses to about 57.1 µM), hits mostly inhibitors; 110,000 compounds, 0.56% hits; AID 881; note: nearly all actives have a fitted effect of over 60% in size
# Target sequence (O15296 whole entry, looked up): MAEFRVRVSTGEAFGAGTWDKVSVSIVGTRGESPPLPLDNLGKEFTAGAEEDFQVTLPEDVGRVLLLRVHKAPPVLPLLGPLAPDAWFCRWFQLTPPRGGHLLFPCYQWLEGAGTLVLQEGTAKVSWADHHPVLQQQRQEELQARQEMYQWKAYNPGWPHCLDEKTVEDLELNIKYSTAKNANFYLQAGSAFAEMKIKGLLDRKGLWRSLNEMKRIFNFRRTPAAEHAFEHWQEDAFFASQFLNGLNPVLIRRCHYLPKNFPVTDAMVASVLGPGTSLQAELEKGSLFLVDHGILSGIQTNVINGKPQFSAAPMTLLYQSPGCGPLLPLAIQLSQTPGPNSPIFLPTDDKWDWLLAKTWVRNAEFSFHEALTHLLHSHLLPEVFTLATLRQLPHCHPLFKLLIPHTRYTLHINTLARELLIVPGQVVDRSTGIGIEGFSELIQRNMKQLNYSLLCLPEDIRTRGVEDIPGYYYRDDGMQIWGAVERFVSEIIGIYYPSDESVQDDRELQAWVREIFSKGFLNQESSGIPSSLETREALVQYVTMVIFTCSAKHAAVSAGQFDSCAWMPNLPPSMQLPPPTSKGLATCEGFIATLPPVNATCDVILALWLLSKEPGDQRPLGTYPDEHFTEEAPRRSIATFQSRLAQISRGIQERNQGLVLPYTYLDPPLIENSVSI
#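 Read-out: hydroperoxide product oxidises ferrous iron, measured as xylenol orange complex via the 573-to-405 nm absorbance ratio after 30 min. Reaction: 50 nM enzyme, 15 min compound preincubation, 45 uM arachidonic acid, 90 min RT, Hepes pH 7.5 with Triton X-100.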
# Numbers stand for hits; 0 = inactive; ? = inconclusive; - = no result shown; [ ] = remark or other dose. Sampled rows, rich in hits. Any-hit rate of the full collection: about 0.57%. Unless noted, calls come from the whole dose curve; as a rule, active = well fitted curve in the direction sought with a large enough effect; inconclusive = small, poorly fitted or top-dose-only effect, or another doubt; inactive = no such curve, though single readings can be large; an effect the other way counts as inactive or inconclusive.
SMILES,IMPase Li cell,IMPase inh,12-hLO inh,ALOX15B inhib
O=C1OCCC1Sc1ncnc2sc3c(c12)CCC3 (stereo unspecified),0,0,0,-
Oc1cc(O)c2c(c1)O[C@@H](c1ccc(O)c(O)c1)[C@H](O[C@@]1(c3cc(O)c(O)c(O)c3)Oc3cc(O)cc(O)c3[C@H](O)[C@@H]1O)C2,0,-,?,?
COC(=O)C1=C(C(=O)OC)[C@@H]2N(Cc3ccccc3)c3ccccc3[C@@]23C[C@@H](C(=O)OC)N(S(=O)(=O)c2ccc(C#N)cc2)C3=N1,0,-,0[11.4 µM],-
COc1ccc(OC)c(/C=N/N(C)c2ccccc2)c1,0,0,0,0
CN(C)CCCN=c1c2ccccc2n(C)c2[nH]c(=O)n(C)c(=O)c12,0,-,0[11.4 µM],0[11.4 µM]
c1ccc2sc(SN3CCOCC3)nc2c1,0,0,0,20µM
Cc1ccc(-n2c(N)c(C#N)c(-c3ccc(Cl)cc3)c(C#N)c2=O)cc1,28µM,?,0,0
NC(C(=O)O)(c1ccc(P(=O)(O)O)cc1)C1CC1 (stereo unspecified),0,-,-,-
Nc1ncnc2c1nc(Sc1ccc(Cl)cc1)n2[C@@H]1O[C@H]2COP(=O)(O)O[C@@H]2[C@H]1O,-,?,0,0
COC(=O)CCCCCc1ccc(C(C)=O)s1,10µM,?,0,0
Cc1ccc(-n2c(C)nc3oc4ccccc4c(=O)c3c2=O)cc1,6.3µM,0,0,0
NCCOc1ccccc1OCCN,0,-,-,-
O=C(COC(=O)c1cc(-c2cccs2)nc2ccccc12)NCc1ccco1,7.9µM,0,?,?
CC(C)[C@H](O)CC[C@@H](C)C1CC[C@H]2C3CC=C4C[C@@H](O)CC[C@]4(C)C3CC[C@]12C (stereo partly specified),0,-,-,-
COc1cccc(/C=N/NC(=O)c2cc(-c3ccc(C)cc3)n[nH]2)c1O,-,-,0,-
O=C(COC(=O)c1cc(-c2ccc(Cl)s2)nc2ccccc12)NCc1ccco1,?,?,0,0
CC1Cc2ccccc2N1C(=O)COc1nc2ccccc2nc1N1CCOCC1 (stereo unspecified),25µM,?,0,0
O=C1c2c(O)cc(O)cc2O[C@@H](c2ccc(O)c(O)c2)[C@H]1O,-,0,?,0
CCOC(=O)c1cc(C(=O)OCC)c2cc(Br)ccc2n1,10µM,?,0,0
OCC1OC([S-])[C@H](O)C(O)C1O.[Au+] (stereo partly specified),0,-,0,?
Cc1cccc2cc(C#N)c(SCC(=O)NNC(=O)Cc3ccccc3)nc12,?,0,0,0
O=C(NCc1ccco1)c1cc(-c2cccs2)nc2ccccc12,0,0,0,-
O=C1C(=O)N(CCOCCO)C(c2ccccn2)/C1=C(\O)c1ccccc1 (stereo unspecified),-,0,0,0
CCOc1ccc(/C(O)=C2/C(=O)C(=O)N(CCOCCO)C2c2cccnc2)cc1 (stereo unspecified),11µM,?,0,0
COc1ccc(S(=O)(=O)Nc2ccccc2OC)cc1C,0,0,0,0
SMILES,IMPase Li cell,IMPase inh,12-hLO inh,ALOX15B inhib
Nc1ccc(N(c2ccccc2)c2ccc(N)cc2)cc1,0,0,0,0.63µM
Nc1ncnc2c1nc(Br)n2[C@@H]1O[C@H]2COP(=O)(O)O[C@@H]2[C@H]1O,-,?,0,0
NCCOB(c1ccccc1)c1ccccc1,0,0,?,20µM
CN(C)CCCN1C(=O)C(=O)/C(=C(/O)c2ccc(OCc3ccccc3)cc2)C1c1cccnc1 (stereo unspecified),0,0,0,0
COc1ccc(CNC(=O)COC(=O)c2cc(-c3ccc(Cl)s3)nc3ccccc23)cc1,10µM,0,0,0
COC(=O)C1=C(C(=O)OC)[C@@H]2N(Cc3ccccc3)c3ccccc3[C@@]23C[C@@H](C(=O)OC)N(S(=O)(=O)c2cccs2)C3=N1,0,-,0[11.4 µM],-
Cc1cccc(NS(=O)(=O)c2cc(C(=O)O)ccc2Cl)c1,-,-,0,-
CCCCOc1ccc(CSCCNC(=S)Nc2ccccc2)cc1,0,0,0,-
Cc1ccc(-c2c(C#N)c(N)n(-c3ccc(C)cc3)c(=O)c2C#N)cc1,?,?,0,0
CC(C)(C)c1nc2c(C#N)c(-c3ccc(Cl)cc3)ccn2n1,0,0,0,0
COC(=O)C1=C(C(=O)OC)[C@@H]2N(C)c3ccccc3[C@@]23C[C@@H](C(=O)OC)N(S(=O)(=O)c2ccc(OC)cc2)C3=N1,0,-,0[11.4 µM],-
CCOC(=O)N1CCN(c2c(F)cc3[nH]c(=S)[nH]c3c2Br)CC1,0,0,?,13µM
Cc1ccc(-c2nc(=S)c3c(n2Cc2ccco2)CC(C)(C)OC3)cc1,4µM,0,0,?
Cc1ccc(C)c2nc(SCC(=O)NCc3cccs3)c(C#N)cc12,5µM,0,0,-
C=CCn1c(-c2cccc(Cl)c2)n[nH]c1=S,8.9µM,0,0,0
N#Cc1c(-c2ccc3c(c2)OCO3)ccn2nc(-c3cccc(C(F)(F)F)c3)nc12,13µM,0,0,0
CNC(=O)Oc1ccc2c(c1)C1(C)CCN(C)C1N2C (stereo unspecified),0,0,0,0
O=C(O)[C@H]1C[C@H](C(=O)O)N1,-,0,0,0
Cc1cccc2cc(C#N)c(SCC(=O)NCc3cccs3)nc12,7.9µM,-,0,-
COc1cccc(CNC(=O)C2CCC(CNc3nc(=S)[nH]c4ccccc34)CC2)c1 (stereo unspecified),10µM,-,-,-
COCCN1C(=O)C(=O)/C(=C(/O)c2ccc(OC(C)C)cc2)C1c1cccnc1 (stereo unspecified),10µM,0,0,0
CCCNC(=O)COc1nc2ccccc2nc1N1CCOCC1,0,-,0,-
COC(=O)c1cc(NC(=O)c2c(Cl)nc3sccn23)cc(C(=O)OC)c1,11µM,0,0,0
Cc1ccc(CNC(=O)C2CCC(CNc3nc(=S)[nH]c4ccccc34)CC2)cc1 (stereo unspecified),0,-,-,-
COc1ccc(S(=O)(=O)Nc2ccccc2SC)cc1C,11µM,0,0,0
SMILES,IMPase Li cell,IMPase inh,12-hLO inh,ALOX15B inhib
COc1cc(/C=N/N(C)c2ccccc2)cc(Cl)c1O,0,0,?,10µM
Cc1cccc2cc(C#N)c(SCC#N)nc12,14µM,-,-,-
Cc1nn(-c2ccc(Cl)cc2)c2sc(C(=O)c3c(N)n(C)c(=O)n(C)c3=O)cc12,13µM,0,0,?
CCOc1ccc(/C(O)=C2/C(=O)C(=O)N(CCOCCO)C2c2ccccc2)cc1 (stereo unspecified),11µM,?,0,0
CC1(C)CC(Nc2ccc(Nc3ccccc3)cc2)CC(C)(C)N1,0,-,?,4µM
CC1CCN(CC[C@@H]2CCCN2S(=O)(=O)c2cccc(O)c2)CC1,-,0,0,0
CCn1c(NC(=S)Nc2ccccc2)nc2ccccc21,0,0,?,25µM
CCOC(=O)c1cnc2ccccc2c1Nc1cccc(C(=O)O)c1,7.9µM,-,-,-
Cc1ccc(-c2cc(C(=O)N3CCN(c4ccc(F)cc4)CC3)c3ccccc3n2)o1,0,0,0,13µM
CC(C)COc1ccc(CSCCNC(=S)Nc2ccccc2)cc1,0,0,28µM,25µM
